# JMJD2A Tudor inh – qHTS Assay for Inhibitors of JMJD2A-Tudor Domain | AlphaScreen JMJD2A-Tudor / H3K4me3 peptide binding | Potency, µM (doses to about 114 µM), for the others: at the highest dose activity change, negative = inhibition, usual class: inhibitors | 4.4% of 390,000 active | AID 504339, 2011; note: % is set by controls: 0 for no effect and ±100 for the full control effect; nearly all actives have a fitted effect of over 50% in size
# Sfp PPTase inh – qHTS Assay for Inhibitors of Bacillus subtilis Sfp phosphopantetheinyl transferase (PPTase); 4'-phosphopantetheinyl transferase ffp (Bacillus subtilis), Q9F4F7; Biochemical Sfp PPTase activity, qHTS; Potency, µM, without a hit: largest response in the series, negative = inhibition, most hits filed as inhibitors; 3.5% of 310,000 active;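 note: the enzyme is Sfp with the accession as filed and its product quenches rhodamine fluorescence; 0% = enzyme reaction without inhibitor and -100% = no enzyme wells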
#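 With Hepes-Na pH 7.6 buffer containing 10 mM MgCl2, Sfp (15 nM) modified BHQ-2-YbbR (12.5 uM) using rhodamine-CoA (5 uM). Two reads 30 minutes apart at 525/598 nm yielded each well's rate.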
# HP1b binding inh – HTS for Inhibitors of HP1-beta Chromodomain Interactions with Methylated Histone Tails; 0.56% of 390,000 active; Potency, µM (highest dose often 114 µM), without a hit: at the highest dose activity change, negative = inhibition, actives largely listed as inhibitors; AlphaScreen HP1-beta / biotin-H3K9me3 peptide binding; Chromobox protein homolog 1 (Homo sapiens), P83916; note: nearly all actives have a fitted effect of over 70% in size
#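 Compound inhibition of the preformed complex between 50 nM HP1-beta and 50 nM biotinylated H3K9me3 peptide was read by AlphaScreen. Buffer was PBS pH 7.4 with 0.01% Tween-20. Incubations ran 30 min at room temperature, with 10 ug/mL donor/acceptor beads.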
# PLK1 PBD inh – qHTS for Inhibitors of PLK1-PDB (polo-like kinase 1 - polo-box domain): Primary Screen; Serine/threonine-protein kinase PLK1 (Homo sapiens), P53350; Plk1 PBD binding of FITC phosphopeptide, fluorescence polarization; Potency, µM, inactives show max response, negative = inhibition, hits mostly inhibitors; 2.8% of 360,000 active; note: series mostly up to about 57 µM; % is set by controls: 0 for no effect and ±100 for the full control effect; nearly all actives have a fitted effect of over 65% in size
# Target sequence (P53350 whole entry, looked up, the tested form may be a part): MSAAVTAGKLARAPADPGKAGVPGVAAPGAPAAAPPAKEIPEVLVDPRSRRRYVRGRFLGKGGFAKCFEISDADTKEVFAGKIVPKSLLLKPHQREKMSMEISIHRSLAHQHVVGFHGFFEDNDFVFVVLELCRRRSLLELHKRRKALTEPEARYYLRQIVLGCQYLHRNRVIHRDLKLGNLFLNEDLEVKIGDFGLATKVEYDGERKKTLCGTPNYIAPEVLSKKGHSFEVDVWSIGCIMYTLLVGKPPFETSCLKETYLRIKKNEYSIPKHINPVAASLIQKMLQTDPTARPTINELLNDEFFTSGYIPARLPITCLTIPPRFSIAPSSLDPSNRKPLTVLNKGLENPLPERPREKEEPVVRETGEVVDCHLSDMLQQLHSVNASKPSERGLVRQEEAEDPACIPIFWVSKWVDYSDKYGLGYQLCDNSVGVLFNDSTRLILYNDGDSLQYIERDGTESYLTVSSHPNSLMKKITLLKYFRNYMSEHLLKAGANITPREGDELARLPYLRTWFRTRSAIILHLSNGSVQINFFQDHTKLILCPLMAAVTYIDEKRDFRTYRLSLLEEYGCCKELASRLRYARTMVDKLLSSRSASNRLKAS
# G9a inh – qHTS Assay for Inhibitors of Histone Lysine Methyltransferase G9a; Histone-lysine N-methyltransferase EHMT2 (Homo sapiens), Q96KQ7; G9a H3K9 monomethylation, AlphaScreen, 2 h; Potency, µM (series often up to 102 µM), for the others: at the highest dose activity, negative = inhibition, usual class: inhibitors; 8.8% of 350,000 active; note: % is set by controls: 0 for no effect and ±100 for the full control effect; nearly all actives have a fitted effect of over 75% in size
#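 G9a (20 nM) preincubated 15 min RT with compounds, then 500 nM biotinylated H3K9 peptide and 20 uM SAM added; 2 h RT reaction. Monomethyl-H3K9 product detected by AlphaScreen with anti-H3K9me1 antibody, streptavidin donor and anti-rabbit IgG acceptor beads.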
# BAZ2B inh – qHTS Assay for Inhibitors of BAZ2B | Potency, µM (highest dose often 114 µM), inactives show at the top dose activity change, negative = inhibition, hits mostly inhibitors | AlphaScreen BAZ2B-H3K14Ac peptide displacement | AID 504333, 2011 | 4.4% of 360,000 active | Bromodomain adjacent to zinc finger domain protein 2B (Homo sapiens), Q9UIF8; note: % is set by controls: 0 for no effect and ±100 for the full control effect; nearly all actives have a fitted effect of over 60% in size
#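 AlphaScreen displacement of biotin-H3(5-23)K14Ac peptide (50 nM final) from BAZ2B (50 nM final) in PBS pH 7.4, 0.01% Tween-20; complex preformed 30 min RT, then compounds (top 110 uM) 30 min RT, beads 20 min dark.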
# The depositor's hits bear a star; ? = inconclusive; · = no result shown; [ ] = remark or other dose. Hits are enriched below; roughly 12% of the tested compounds scored in any of these assays. Calls come from the whole dose curve; as a rule, active = well fitted curve in the direction sought with a large enough effect; inconclusive = small, poorly fitted or top-dose-only effect, or another doubt; inactive = no such curve, though single readings can be large; an effect the other way counts as inactive or inconclusive. Potency is the fitted concentration of half-maximal effect.
SMILES,JMJD2A Tudor inh,Sfp PPTase inh,HP1b binding inh,PLK1 PBD inh,G9a inh,BAZ2B inh
COc1ccccc1/C=C1\SC(N2CCC(C)CC2)=NC1=O,-26%,-11%,13%,-15%,-11%,-21%
Cc1nc(SCC(=O)N(CC(C)C)C2CCS(=O)(=O)C2)c2c(C)c(C)sc2n1 (centres undefined),-7%,·,20%,1%,12%[12.7 µM],3%
CCOC(=O)C1CCN(S(=O)(=O)c2ccc3c(c2)CCN3C(=O)C2CCC2)CC1,?,11%,7%,27µM*,·,3%
CC(C)(C)c1ccc(OCc2ccc(C(=O)N/N=C/c3ccc(O)c(O)c3)cc2)cc1,?,-8%,?,-8%,?,32µM*
CCOC(=O)Cc1csc(NC(=O)c2ccc(Br)cc2)n1,2%,16%,26%,-3%,·,?
Cc1c(Cc2ccc3c(c2)OCO3)sc(NC(=O)c2ccc3ccccc3c2)c1C(N)=O,-9%,13µM*,-2%,13µM*,6.3µM*,-6%
CN1CCc2c(sc3c2C(=O)NC(c2ccc(OC(=O)c4ccc(Cl)cc4)cc2)N3)C1 (centres undefined),-11%,·,22%,·,16µM*,?
CC(=O)N1N=C(c2ccc(C)o2)CC1c1cccc(F)c1 (centres undefined),-25%,40µM*,?,-19%,·,-15%
Cc1cc(=O)n2[nH]c(NCc3ccc(F)cc3)nc2n1,-23%,·,23%,·,-41%[59 µM],-21%
C=CCNC(=S)/N=c1/ccccn1C,4%,-29%,17%,-5%,35µM*,-14%
O=c1cc(-c2ccc(O)c(O)c2)oc2ccccc12,·,-59%,·,·,?,·
Cc1cc2c(cc1Cl)C(c1ccc3c(c1)OCO3)CC(=O)O2 (centres undefined),·,5%,·,·,18%,·
COc1ccc(OC)c(NC(=S)NCCCN2CCOCC2)c1,-7%,50µM*,19%,-21%,?,-23%
O=C(Nc1ccc(Br)cc1)C1C2C=CC3(O2)C1C(=O)N(CCN1CCCCC1)C3C(=O)NC1CCCCC1 (centres undefined),-18%,14%,2%,-9%,50µM*,-16%
COCc1nnc(NC(=O)c2ccc(S(=O)(=O)N(C)c3ccccc3)cc2)o1,79µM*,17%,53%,-15%,-10%[59 µM],?
N#C/C(=C/c1cccn1-c1cccc(C(=O)O)c1)c1ccc(Cl)cc1,8.9µM*,9%,?,30µM*,?,45µM*
CCOCCCNC(=O)/C(C#N)=C/c1ccc(Cl)c([N+](=O)[O-])c1,-2%,6%,?,-26%,?,-22%
Cc1cc(=O)n2[nH]c(-c3ccco3)nc2n1,-12%,-14%,42%,-7%,-17%[59 µM],0%
Cc1c(C(=O)N2CCCCC2)c(S(=O)(=O)NCc2ccccc2Cl)c(C)n1C,?,17%,-5%,27µM*,17%,-19%[57.1 µM]
O=C(COc1ccccc1F)Nc1nnc(-c2ccncc2)s1,20µM*,-9%,21%,-15%,71µM*,-34%
CCCN1CNc2c(c(=O)[nH]c(=S)n2CCc2ccsc2)C1,-7%,·,31%,·,·,·
Cc1ccc(NS(=O)(=O)c2ccc(NC(=O)C(C)Sc3ccc(Cl)cc3)cc2)c(C)c1 (centres undefined),-35%,46%,-2%,30µM*,-8%[59 µM],10%
Cc1ccc(NC(=O)CN2C(=O)N/C(=C/c3ccc(C)s3)C2=O)cc1,2%,40µM*,32%,31%,?,10%
COc1ccc(OC)c(CCNc2ncnc3onc(-c4ccc(F)cc4)c23)c1,-31%,·,25%,·,0%[59 µM],17%[57.1 µM]
COc1ccccc1CCNC(=O)CCSc1nc(-c2ccco2)cc(C(F)(F)F)n1,-3%,56µM*,42%,-8%,19%[59 µM],12%
SMILES,JMJD2A Tudor inh,Sfp PPTase inh,HP1b binding inh,PLK1 PBD inh,G9a inh,BAZ2B inh
Cc1ccc2oc(=O)c3cc(C(=O)N(Cc4ccccc4)C(C)C)sc3c2c1,6%,·,64%,·,4%[59 µM],2%
Cn1c(N)c(C(=O)COC(=O)c2ccc(-c3ccccc3)cc2)c(=O)n(C)c1=O,-23%,·,11%,2%,·,·
CCOC(=O)N1CCN(C(=O)C2CCN(C(=O)c3ccc(C(C)(C)C)cc3)CC2)CC1,-19%,17%,4%,-7%,17%,2%
O=C(O)c1cc(=O)c2cc(Cl)ccc2[nH]1,·,-6%,·,·,·,·
O=C1/C(=C/c2ccccc2)CCCc2ccccc21,100µM*,-9%,116%,-18%,8%[59 µM],86%
CCc1cc(C(=O)N(Cc2ccccc2)c2c(N)n(CCOC)c(=O)[nH]c2=O)sc1C,-6%,·,49%,-2%,-33%,-21%
CCC(=O)N1N=C(c2cccs2)CC1c1ccc(C)cc1 (centres undefined),-34%,-5%,29%,27µM*,13%,14%
CCOC(=O)c1c(N/N=C/c2cccnc2)n[nH]c1C,-4%,-1%,39%,2%,71µM*,-1%
CC(C)(C)C1(C)OC(=O)C(=Cc2ccc(OCC(=O)Nc3ccccc3)cc2)C(=O)O1 (centres undefined),-10%,6%,41%,2.4µM*,0%[59 µM],8%
COc1ccnc(CS(=O)c2nc3cc(C(O)(F)F)ccc3[nH]2)c1OC (centres undefined),79µM*,-6%,22%,2%,20µM*,-1%
CCOC(=O)N1CCN(S(=O)(=O)c2ccc(C(=O)N(CCN(CC)CC)c3nc4c(C)cccc4s3)cc2)CC1,?,-3%,-11%,1%,50µM*,?
CC1COc2c3ccccc3nn21 (centres undefined),·,·,·,-9%,·,·
CCOc1ccccc1N(C)C(=O)Cn1cnc2sc(C)c(S(=O)(=O)N3CCC(C)CC3)c2c1=O,-18%,·,18%,·,-10%[59 µM],-2%
CCCNC(=O)OC[C@@H]1O[C@H](CCO/N=C\C[C@H]2C=C[C@H](OC(C)=O)[C@@H](COC(C)=O)O2)C=C[C@@H]1Oc1ccc(OC)cc1,·,29%,·,·,·,·
CC(C)Oc1ccc(CN2CCc3nc(Nc4ccc5c(c4)OCCO5)ncc3C2)cc1,32µM*,·,-17%,·,-26%[12.7 µM],32µM*
O=C(Oc1ccc(Cl)c2cccnc12)c1ccco1,-18%,14%,42%,-1%,?,50µM*
COc1nc(Nc2cccc(C(F)(F)F)c2)nc(OC)n1,-8%,14%,29%,-7%,6%[59 µM],8%
COC(=O)CCc1c(C)[nH]c(=S)[nH]c1=O,-14%,89µM*,16%,-1%,?,0%
CCNC(=S)N(CCc1c(C)[nH]c2ccc(F)cc12)Cc1cccnc1,?,0%,?,19µM*,?,-25%
CC#CCN1c2ccccc2[C@]23C[C@@H](C(=O)OC)N(S(=O)(=O)c4c(C)noc4C)C2=NC(C(=O)OC)=C(C(=O)OC)[C@H]13,·,15%,·,·,·,·

# Source: PubChem (National Center for Advancing Translational Sciences (NCATS))
